From PubChem BioAssay come the findings set out here.

The subject of experiment [1] is Human papillomavirus type 1a protein E7 (residues 44-93). Briefly: small molecules binding HPV E7 44-93 – biochemical, small-molecule microarray, residues 44-93, 635 nm fluorescence, primary screen (AID 1108).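 Note: E7 fragment applied at 1 µg/mL in TBST for 1 h at 4 C; score combines spot fluorescence with its signal to noise ratio.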 Conditions: fluorescence 635 nm, higher = more signal.
Experiment [2] can be described thus: hepatitis C replication reporter changes, two-sided – Huh7 cells, luciferase reporter, HCV replication inhibitor project, primary screen (AID 1109).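 Note: huh7 hepatoma cells harbouring a luciferase neomycin HCV replicon reporter; luciferase luminescence as measure of HCV replicon replication; test concentration not given here.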 As to conditions: Huh7 HCV replicon luciferase reporter, 48 h; higher = more signal.
For experiment [3], the target named is Left-right determination factor 2 (Homo sapiens) (UniProt O00292). Briefly: small molecules binding LEFTY2 protein – biochemical, small-molecule microarray, 635 nm fluorescence scan, primary screen (AID 1110). Conditions: higher = more signal.
For experiment [4], the target named is Calmodulin-1 (Homo sapiens) (UniProt P0DP23). Briefly: small molecules binding calmodulin-1 with EGTA – biochemical, small-molecule microarray, Cy5-labelled CALM1, profiling panel (AID 1111).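 Note: labelled calmodulin applied in Tris saline Tween buffer holding calcium plus EGTA and DTT.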 Conditions: Cy5-CALM1 binding fluorescence, higher = more signal.
The target is the same in experiment [5]. Briefly: small molecules binding Ca-loaded calmodulin-1 – biochemical, small-molecule microarray, Cy5-labelled CALM1, plus calcium, artefact control for SMM control-protein annotation, profiling panel (AID 1112).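 Note: score merges spot fluorescence with signal to noise from triplicate slides.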 Conditions: Cy5-CALM1 binding fluorescence, higher = more signal.
Experiment [6] is described as follows: probe aWnt5a binding to arrayed compounds – biochemical, biotinylated probe, 635/667 nm fluorescence, primary screen (AID 1113).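 Note: score merges 667 nm fluorescence intensity with signal-to-noise per printed feature.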 As to conditions: small-molecule microarray, higher = more signal.
Experiment [7] is described as follows: probe aShh binding to arrayed compounds – biochemical, biotinylated probe, 635/667 nm fluorescence, primary screen (AID 1114).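 Note: probe is biotin-labelled aShh protein from a stem cell growth factor screen; measures binding of labelled protein to compounds printed on the slide; score merges feature fluorescence at 667 nm with signal-to-noise.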 Conditions: small-molecule microarray, higher = more signal.
Experiment [8] is described as follows: probe aNog binding to arrayed compounds – biochemical, biotinylated probe, 635/667 nm fluorescence, primary screen (AID 1115).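 Note: probe is biotinylated aNog protein used at 0.15 µg/mL for 1 h at 4 C; z-score combines 667 nm fluorescence of each spot with its signal to noise.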 Conditions: small-molecule microarray, higher = more signal.
Experiment [9] has as its target Torsin-1A-interacting protein 1 (Homo sapiens) (UniProt Q5JTV8). Briefly: compound microarray binding of lysate hLAP1 – cell lysate, small-molecule microarray, COS7 lysate, 635/667 nm fluorescence, primary screen (AID 1116). As to conditions: 635 nm fluorescence, higher = more signal.
Experiment [10] concerns the target Alpha-bungarotoxin (Bungarus multicinctus) (UniProt P60615). Briefly: compounds binding labelled alpha-BTX control protein – biochemical, small-molecule microarray, Alexa647 label, 635/667 nm fluorescence, artefact control for SMM control protein annotation, profiling panel (AID 1117). Conditions: alpha-BTX-A647 binding fluorescence, higher = more signal.
For experiment [11], the target named is Albumin (Bos taurus) (UniProt P02769). Briefly: compounds binding labelled BSA control protein – biochemical, small-molecule microarray, Alexa647 label, 635/667 nm fluorescence, artefact control for SMM control protein annotation, profiling panel (AID 1118).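 Note: score merges 667 nm emission intensity and signal-to-noise per printed compound spot.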 As to conditions: BSA-A647 binding, fluorescence 635 nm, higher = more signal.
A short description of experiment [12]: probe aXIP binding to arrayed compounds – biochemical, NeuroSMM set, 635/667 nm fluorescence, primary screen (AID 1119).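 Note: probe is the protein aXip251-270 applied at 1 µg/mL to compound-printed slides; binding of probe to printed compounds measured as 667 nm fluorescence plus signal to noise.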 Conditions: small-molecule microarray, higher = more signal, called active from +8 up or from −8 down.
The nature of experiment [13]: probe aNOTCH3 binding on compound microarray – biochemical, small-molecule microarray, 635/667 nm fluorescence, primary screen (AID 1120).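 Note: probe is a biotin-tagged antibody raised against NOTCH3 rather than NOTCH3 protein; score merges spot fluorescence near 667 nm with spot signal to noise.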 Conditions: higher = more signal.
A short description of experiment [14]: probe aNOTCH2 binding on compound microarray – biochemical, small-molecule microarray, 635/667 nm fluorescence, primary screen (AID 1121).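 Note: score merges feature fluorescence read at 667 nm with its signal to noise.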 Conditions: higher = more signal.
Experiment [15] concerns the target Carbonic anhydrase 2 (Homo sapiens) (UniProt P00918). Briefly: compounds binding carbonic anhydrase 2 – biochemical, small-molecule microarray, Alexa647-labelled CAII, profiling panel (AID 1122). As to conditions: CAII-A647 binding fluorescence, higher = more signal.
Experiment [16] in a line: COS7 lysate on small-molecule microarray, probe aHis, 635 nm (AID 1123).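 Note: z-score combines 667nm fluorescence intensity with signal-to-noise per printed compound spot.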 As to conditions: COS7 cell lysate, fluorescence, higher = more signal.
The nature of experiment [17]: probe aLAP1 signal on lysate-treated microarray – cell lysate, small-molecule microarray, COS7 lysate, primary screen (AID 1124).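 Note: lysate comes from COS7 cells expressing LAP1 and is applied at 0.3 µg/mL; score merges spot fluorescence near 667 nm with signal-to-noise over triplicate slides.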 Conditions: probe aLAP1, fluorescence, higher = more signal.
Experiment [18] deals with Sam68 (KHDRBS1). Briefly: compounds binding KHDRBS1 protein – biochemical, small-molecule microarray, 635 nm fluorescence, primary screen (AID 1125).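 Note: score merges 667 nm channel intensity with signal to noise over triplicate slides.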 Conditions: higher = more signal.
Experiment [19] has as its system Chordin-like protein 2 (CHRDL2). Briefly: compounds binding chordin-like 2 – biochemical, small-molecule microarray, 635 nm fluorescence, primary screen (AID 1126).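 Note: printed compound slides probed with Chrdl2 protein at 4 µg/mL for 1 h at 4 C; score merges 667 nm emission intensity with signal to noise over three replicate slides.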 Conditions: fluorescence 635 nm, higher = more signal.
Experiment [20] deals with Concanavalin-A (Canavalia ensiformis) (UniProt P02866). Briefly: compounds binding concanavalin A lectin – biochemical, small-molecule microarray, Alexa647 label, 635 nm, artefact control for SMM control protein annotation, primary screen (AID 1127).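 Note: z combines 667 nm emission intensity with signal-to-noise across three replicate slides.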 Conditions: ConA-A647 binding fluorescence, higher = more signal.

The source made the active and inactive calls.

Chain of Albumin (Bos taurus) (P02769 whole entry, looked up): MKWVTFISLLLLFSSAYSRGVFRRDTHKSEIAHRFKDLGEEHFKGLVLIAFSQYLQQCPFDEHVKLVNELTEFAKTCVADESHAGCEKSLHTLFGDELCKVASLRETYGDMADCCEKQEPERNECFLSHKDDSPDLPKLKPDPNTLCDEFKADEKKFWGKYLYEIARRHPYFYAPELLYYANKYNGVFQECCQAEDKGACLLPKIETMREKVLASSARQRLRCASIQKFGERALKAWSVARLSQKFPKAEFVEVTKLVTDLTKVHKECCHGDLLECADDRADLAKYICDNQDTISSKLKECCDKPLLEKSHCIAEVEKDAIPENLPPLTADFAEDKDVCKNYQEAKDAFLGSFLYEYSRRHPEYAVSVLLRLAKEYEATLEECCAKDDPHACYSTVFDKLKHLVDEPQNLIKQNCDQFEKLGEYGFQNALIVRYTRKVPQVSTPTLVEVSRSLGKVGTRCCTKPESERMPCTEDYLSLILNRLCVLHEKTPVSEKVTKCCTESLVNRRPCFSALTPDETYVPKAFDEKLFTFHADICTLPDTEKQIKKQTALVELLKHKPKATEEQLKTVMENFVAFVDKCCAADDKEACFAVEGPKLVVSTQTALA
Chain of Left-right determination factor 2 (Homo sapiens) (O00292 whole entry, looked up): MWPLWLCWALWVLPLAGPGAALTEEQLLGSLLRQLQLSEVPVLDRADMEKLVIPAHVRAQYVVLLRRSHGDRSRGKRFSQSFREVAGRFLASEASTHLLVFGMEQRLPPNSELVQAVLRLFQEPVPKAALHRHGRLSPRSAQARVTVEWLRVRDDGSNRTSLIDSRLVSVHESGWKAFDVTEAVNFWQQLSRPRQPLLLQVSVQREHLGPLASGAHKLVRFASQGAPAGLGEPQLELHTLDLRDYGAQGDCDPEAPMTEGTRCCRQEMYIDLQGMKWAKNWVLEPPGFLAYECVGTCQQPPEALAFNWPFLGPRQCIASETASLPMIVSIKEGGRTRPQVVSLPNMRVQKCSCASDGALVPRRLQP
Chain of Torsin-1A-interacting protein 1 (Homo sapiens) (Q5JTV8 whole entry, looked up): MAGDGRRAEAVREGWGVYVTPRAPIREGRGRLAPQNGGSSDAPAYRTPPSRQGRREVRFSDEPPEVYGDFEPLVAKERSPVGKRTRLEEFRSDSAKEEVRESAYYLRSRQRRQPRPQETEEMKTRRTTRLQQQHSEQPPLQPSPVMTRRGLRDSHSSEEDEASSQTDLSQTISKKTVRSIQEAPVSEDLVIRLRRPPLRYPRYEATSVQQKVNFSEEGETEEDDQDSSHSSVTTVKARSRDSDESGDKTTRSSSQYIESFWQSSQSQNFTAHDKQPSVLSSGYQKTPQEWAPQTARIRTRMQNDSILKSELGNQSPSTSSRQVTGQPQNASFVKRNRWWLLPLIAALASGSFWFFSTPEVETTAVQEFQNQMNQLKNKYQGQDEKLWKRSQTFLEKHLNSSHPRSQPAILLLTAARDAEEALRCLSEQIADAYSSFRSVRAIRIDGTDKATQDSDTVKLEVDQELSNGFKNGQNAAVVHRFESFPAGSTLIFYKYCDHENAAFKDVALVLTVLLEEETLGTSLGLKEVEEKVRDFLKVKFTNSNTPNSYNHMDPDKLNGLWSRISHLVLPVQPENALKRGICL
Chain of Alpha-bungarotoxin (Bungarus multicinctus) (P60615 whole entry, looked up): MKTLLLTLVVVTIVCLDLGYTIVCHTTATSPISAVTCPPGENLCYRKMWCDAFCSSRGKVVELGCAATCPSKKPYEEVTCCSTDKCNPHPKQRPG
Chain of Concanavalin-A (Canavalia ensiformis) (P02866 whole entry, looked up): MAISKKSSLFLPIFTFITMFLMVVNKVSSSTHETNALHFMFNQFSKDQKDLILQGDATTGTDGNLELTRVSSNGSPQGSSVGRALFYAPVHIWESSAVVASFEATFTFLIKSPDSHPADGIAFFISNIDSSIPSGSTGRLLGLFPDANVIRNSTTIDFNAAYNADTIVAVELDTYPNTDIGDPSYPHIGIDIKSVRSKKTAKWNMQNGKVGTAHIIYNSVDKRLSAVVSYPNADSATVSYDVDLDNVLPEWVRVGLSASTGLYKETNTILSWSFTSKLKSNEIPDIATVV

As to `COc1ccc(C(=O)Nc2ccc(CN3C(=O)[C@@]4(O[C@@H](CCO)[C@H]([Si](C)(C)c5ccc(OC)cc5)[C@H]4C)c4ccccc43)cc2)cc1`, the composite z-score in [1] was 0.908; in experiment [3], 0.861; in experiment [4], 0.0404; in experiment [5], -0.608; in experiment [6], 0.0367; in experiment [7], -0.0146. Further, the composite z-score in experiment [8] is 0.0395; in experiment [9], 1.12; in experiment [10], 0.643; in [11] it was -0.338; in experiment [13], 0.0034; in experiment [14] it was -0.0999. Also, the composite z-score is 0.531 in experiment [15]; 0.81 in experiment [16]; 0.292 in experiment [17]; 1.3 in [18]; 0.959 in [19]; 1.14 in experiment [20]. Moreover, the z-score in experiment [2] is -5.15. The composite Z-score in experiment [12] was 0.673 (inactive).

`O=C1NCC(=O)N2[C@@H]1C[C@@H](C(=O)O)[C@H]2c1cccc(OCCO)c1`: the composite z-score in [1] is 1.57; in [3] it was 1.68; in experiment [4], 2.17; in experiment [5], 1.1; in experiment [6], 1.38; in experiment [7], 3.13. The composite z-score is 3.62 in experiment [8]; 4.92 in [9]; 2.04 in experiment [10]; -0.175 in experiment [11]; 2.12 in [13]; 1.12 in experiment [14]. The composite z-score in [15] amounted to 0.628; in experiment [16], 5.25; in experiment [17] it was 1.03; in [18], 1.33; in experiment [19] it was 1.6; in experiment [20] it was 0.945. Besides, the z-score in [2] amounted to 0.19. Also, the composite Z-score in experiment [12] is 10.2 (active).

Turning to `COc1ccc([Si](C)(C)[C@@H]2[C@@H](CCO)O[C@]3(C(=O)N(Cc4ccc(N5C(=O)COc6ccccc65)cc4)c4ccccc43)[C@H]2C)cc1`, the composite z-score in experiment [1] is -0.674; in experiment [3] it was 0.88; in experiment [4] it was 1.51; in experiment [5] it was 0.879; in experiment [6], 0.199; in [7], -0.0146. Also, the composite z-score in [8] was -0.394; in experiment [9], 0.572; in experiment [10], 0.896; in experiment [11] it was 0.671; in [13] it was 0.305; in experiment [14], -0.0924. Also, the composite z-score in [15] amounted to 0.59; in experiment [16], 1.55; in [17] it was 0.844; in [18], 1.33; in experiment [19] it was 0.106; in experiment [20], 1.07. Besides, the z-score in experiment [2] is -4.99. Moreover, the composite Z-score in [12] is -0.539 (inactive).

On to `CCCCCN1CC=CC23O[C@@H]4/C=C\CCCOC(=O)C4[C@H]2C(=O)N(CCCO)[C@@H]3C1=O` (stereo not given in full), for which the composite z-score is 0.626 in experiment [1]; -0.174 in experiment [3]; -0.113 in experiment [4]; 0.132 in experiment [5]; -0.128 in experiment [6]; -0.214 in experiment [7]. Also, the composite z-score in experiment [8] was -0.244; in experiment [9], 2.88; in experiment [10], -0.0566; in experiment [11], 0.433; in experiment [13], -0.095; in [14], -0.104. For the same compound, the composite z-score in experiment [15] is 0.689; in [16], 1.82; in experiment [17] it was 1.04; in experiment [18], 0.798; in [19], -0.343; in experiment [20], 0.256. Moreover, in experiment [2], the z-score was -0.549. Further, the composite Z-score in experiment [12] is -0.0981 (inactive).

`COCCn1c(C(=O)N2CCCC2)cc2c1C[C@H]1CN(C(=O)c3ccccc3)[C@@](Cc3ccc(F)cc3)(C(=O)OC)[C@@H]21`: the composite z-score in [1] is 1.43; in experiment [3] it was -0.0638; in experiment [4] it was 2.41; in experiment [5] it was 0.954; in experiment [6], 0.402; in [7], 0.636. The composite z-score was -0.489 in experiment [8]; 2.88 in [9]; 0.476 in [10]; 1.02 in [11]; 0.309 in experiment [13]; 0.11 in experiment [14]. For the same compound, the composite z-score in experiment [15] was 0.827; in experiment [16] it was 2.96; in experiment [17] it was 0.406; in experiment [18], 1.32; in experiment [19], -0.364; in experiment [20] it was 1. For the same compound, the z-score in experiment [2] is -1.42. The composite Z-score in experiment [12] was 2 (inactive).
